Results taken from ChEMBL document CHEMBL3988442, “University of Dundee, Small-Polar-MMV Screening Library” (2021).
For some of these results: Results with a measured potency or affinity are listed apart.

How the values were obtained:
Set-up in all cases: scale not given: direction of the effect not stated beside the values
[1] = target: Protein translocase subunit SecA (Escherichia coli (strain K12)) (UniProt P10408); assay: Assay to Identify E. coli SecA ATPase Inhibitors; type: functional; conditions: 30 µM
Protein translocase subunit SecA (Escherichia coli (strain K12)), sequence (P10408 whole entry): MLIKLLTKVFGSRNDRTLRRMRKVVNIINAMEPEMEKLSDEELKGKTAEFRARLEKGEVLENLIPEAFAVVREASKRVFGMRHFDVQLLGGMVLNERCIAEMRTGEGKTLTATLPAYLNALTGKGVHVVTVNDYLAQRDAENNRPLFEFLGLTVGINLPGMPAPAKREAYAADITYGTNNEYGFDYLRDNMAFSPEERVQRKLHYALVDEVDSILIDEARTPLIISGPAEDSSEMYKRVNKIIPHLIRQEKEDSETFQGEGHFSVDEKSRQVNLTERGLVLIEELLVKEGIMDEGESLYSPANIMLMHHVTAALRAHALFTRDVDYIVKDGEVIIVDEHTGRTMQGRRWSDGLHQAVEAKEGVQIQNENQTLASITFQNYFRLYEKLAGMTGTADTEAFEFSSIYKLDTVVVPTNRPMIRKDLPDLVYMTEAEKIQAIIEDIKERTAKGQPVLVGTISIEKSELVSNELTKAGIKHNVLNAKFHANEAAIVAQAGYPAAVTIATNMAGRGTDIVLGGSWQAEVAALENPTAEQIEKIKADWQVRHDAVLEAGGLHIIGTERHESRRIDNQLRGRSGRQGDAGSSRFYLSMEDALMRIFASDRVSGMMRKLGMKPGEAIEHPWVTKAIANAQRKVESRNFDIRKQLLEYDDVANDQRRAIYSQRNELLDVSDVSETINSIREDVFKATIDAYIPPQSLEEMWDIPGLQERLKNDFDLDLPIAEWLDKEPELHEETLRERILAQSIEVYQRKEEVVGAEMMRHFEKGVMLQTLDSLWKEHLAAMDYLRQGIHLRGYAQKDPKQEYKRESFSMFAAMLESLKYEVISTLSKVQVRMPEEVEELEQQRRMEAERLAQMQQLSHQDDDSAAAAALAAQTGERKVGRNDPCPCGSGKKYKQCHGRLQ

[2] = target: T1, Ubiquitin-activating enzyme e1, putative (Leishmania donovani (strain BPK282A1)) (UniProt E9BSI1); assay: Leishmania donovani Ubiquitin Activating Enzyme (LdE1); type: functional; conditions: 30 µM
T1 sequence (whole entry): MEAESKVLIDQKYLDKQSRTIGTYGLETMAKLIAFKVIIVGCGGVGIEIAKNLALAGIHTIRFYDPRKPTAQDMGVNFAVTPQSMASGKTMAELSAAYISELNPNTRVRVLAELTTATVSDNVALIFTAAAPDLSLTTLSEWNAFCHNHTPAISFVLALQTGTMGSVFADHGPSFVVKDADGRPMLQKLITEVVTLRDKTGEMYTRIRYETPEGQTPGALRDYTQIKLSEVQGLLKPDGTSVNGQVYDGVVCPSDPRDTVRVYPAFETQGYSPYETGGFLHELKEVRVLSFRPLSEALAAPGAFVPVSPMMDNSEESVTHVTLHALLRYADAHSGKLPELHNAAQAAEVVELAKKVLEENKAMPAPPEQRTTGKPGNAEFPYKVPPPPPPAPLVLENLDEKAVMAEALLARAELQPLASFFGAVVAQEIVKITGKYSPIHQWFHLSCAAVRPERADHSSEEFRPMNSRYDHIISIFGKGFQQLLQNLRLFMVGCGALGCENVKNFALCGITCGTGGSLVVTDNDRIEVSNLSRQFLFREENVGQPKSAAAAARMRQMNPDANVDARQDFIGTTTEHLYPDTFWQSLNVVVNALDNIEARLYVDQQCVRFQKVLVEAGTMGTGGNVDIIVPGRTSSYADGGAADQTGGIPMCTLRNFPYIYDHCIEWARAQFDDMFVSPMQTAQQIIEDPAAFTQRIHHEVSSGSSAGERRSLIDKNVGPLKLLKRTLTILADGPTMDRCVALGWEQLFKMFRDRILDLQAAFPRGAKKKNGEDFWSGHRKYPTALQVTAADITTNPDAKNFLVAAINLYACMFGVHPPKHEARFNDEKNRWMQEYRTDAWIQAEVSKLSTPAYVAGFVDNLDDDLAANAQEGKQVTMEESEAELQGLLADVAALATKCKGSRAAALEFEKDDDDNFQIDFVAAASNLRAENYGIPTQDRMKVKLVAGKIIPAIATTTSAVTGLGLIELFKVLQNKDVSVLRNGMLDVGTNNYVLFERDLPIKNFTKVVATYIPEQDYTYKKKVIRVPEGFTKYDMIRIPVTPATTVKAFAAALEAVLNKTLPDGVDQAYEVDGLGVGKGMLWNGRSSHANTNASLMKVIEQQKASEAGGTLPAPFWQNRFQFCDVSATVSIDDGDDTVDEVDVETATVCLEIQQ

[3] = target: AMP-activated protein kinase, AMPK (Homo sapiens) (UniProt P54646+O43741+P54619+Q9UGJ0+Q9Y478+Q13131+Q9UGI9); assay: AMP-dependent Kinase enzyme assay. An in vitro enzyme assay that detects ADP turnover that is directly proportional to AMPK activity. This uses naive AMPK that is activated during the assay with MK-8722; type: functional; conditions: 30 µM
[4] = target: Sialic acid-binding Ig-like lectin 9 (Homo sapiens) (UniProt Q9Y336); assay: Hs-Siglec9 ALPHAscreen SOP 20170721; conditions: 10 µM
Sialic acid-binding Ig-like lectin 9 (Homo sapiens), sequence (Q9Y336 whole entry): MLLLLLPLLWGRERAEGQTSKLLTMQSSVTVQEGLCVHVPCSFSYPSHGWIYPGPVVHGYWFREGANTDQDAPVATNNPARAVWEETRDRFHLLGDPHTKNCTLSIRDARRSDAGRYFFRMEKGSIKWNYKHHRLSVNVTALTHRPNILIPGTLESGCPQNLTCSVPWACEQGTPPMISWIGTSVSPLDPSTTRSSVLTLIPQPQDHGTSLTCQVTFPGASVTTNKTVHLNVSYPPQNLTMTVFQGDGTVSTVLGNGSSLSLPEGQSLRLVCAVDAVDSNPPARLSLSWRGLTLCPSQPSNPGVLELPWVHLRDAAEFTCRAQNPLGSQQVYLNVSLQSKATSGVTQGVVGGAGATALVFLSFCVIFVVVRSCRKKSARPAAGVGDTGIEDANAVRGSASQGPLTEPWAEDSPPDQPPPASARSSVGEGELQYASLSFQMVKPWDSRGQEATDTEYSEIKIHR

[5] = test system: Trypanosoma cruzi; assay: Trypanosoma cruzi phosphomannomutase and mannose-1-phosphate guanylyltransferase assay; type: functional; conditions: 10 µM
[6] = target: T2, Arginase-2, mitochondrial (Homo sapiens) (UniProt P78540); assay: in vitro enzyme assay to detect the production of urea directly proportional to the activity of Arginase II; type: functional; conditions: 33.3 µM; further: in the data most compounds retested in dose-response had high values
T2 sequence (whole entry): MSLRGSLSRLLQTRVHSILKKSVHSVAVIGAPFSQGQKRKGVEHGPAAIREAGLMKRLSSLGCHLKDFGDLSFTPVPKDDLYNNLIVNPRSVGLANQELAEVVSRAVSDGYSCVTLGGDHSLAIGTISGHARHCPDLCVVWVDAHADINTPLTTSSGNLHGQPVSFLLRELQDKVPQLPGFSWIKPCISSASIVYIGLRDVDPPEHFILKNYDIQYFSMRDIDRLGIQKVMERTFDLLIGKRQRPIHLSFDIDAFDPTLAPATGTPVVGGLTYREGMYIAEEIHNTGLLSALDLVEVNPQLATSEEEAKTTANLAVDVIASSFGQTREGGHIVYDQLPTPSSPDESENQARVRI

[7] = target: T3, Proteasome subunit beta (Trypanosoma cruzi) (UniProt O96673); assay: Trypanosoma cruzi proteasome chymotrypsin-like activity (TcProtChymo) assay.; further: in the data most compounds retested in dose-response had high values; type: functional; conditions: 9.37 µM
T3 sequence (whole entry): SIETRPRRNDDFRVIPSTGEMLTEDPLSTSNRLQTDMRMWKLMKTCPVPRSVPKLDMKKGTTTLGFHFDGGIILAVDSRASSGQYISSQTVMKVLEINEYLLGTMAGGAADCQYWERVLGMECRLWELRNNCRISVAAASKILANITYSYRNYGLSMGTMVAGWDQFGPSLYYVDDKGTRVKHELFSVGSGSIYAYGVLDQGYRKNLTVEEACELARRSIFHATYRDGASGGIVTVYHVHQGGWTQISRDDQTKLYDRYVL

[8] = species: Homo sapiens; assay: To identify inhibition of the IFN signalling (Jak-Stat) pathway via expression of an eGFP reporter gene under the control of an IFN-stimulated response element (ISRE) containing MxA promoter.; type: functional; conditions: 30 µM
[9] = target: T4, Tyrosyl-tRNA synthetase, putative (Trypanosoma cruzi (strain CL Brener)) (UniProt Q4DSP6); assay: Trypanosoma cruzi tyrosyl tRNA synthetase (TcYRS) _High Tyrosine SOP; type: functional; conditions: 30 µM; further: in the data most compounds retested in dose-response had high values
T4 sequence (whole entry): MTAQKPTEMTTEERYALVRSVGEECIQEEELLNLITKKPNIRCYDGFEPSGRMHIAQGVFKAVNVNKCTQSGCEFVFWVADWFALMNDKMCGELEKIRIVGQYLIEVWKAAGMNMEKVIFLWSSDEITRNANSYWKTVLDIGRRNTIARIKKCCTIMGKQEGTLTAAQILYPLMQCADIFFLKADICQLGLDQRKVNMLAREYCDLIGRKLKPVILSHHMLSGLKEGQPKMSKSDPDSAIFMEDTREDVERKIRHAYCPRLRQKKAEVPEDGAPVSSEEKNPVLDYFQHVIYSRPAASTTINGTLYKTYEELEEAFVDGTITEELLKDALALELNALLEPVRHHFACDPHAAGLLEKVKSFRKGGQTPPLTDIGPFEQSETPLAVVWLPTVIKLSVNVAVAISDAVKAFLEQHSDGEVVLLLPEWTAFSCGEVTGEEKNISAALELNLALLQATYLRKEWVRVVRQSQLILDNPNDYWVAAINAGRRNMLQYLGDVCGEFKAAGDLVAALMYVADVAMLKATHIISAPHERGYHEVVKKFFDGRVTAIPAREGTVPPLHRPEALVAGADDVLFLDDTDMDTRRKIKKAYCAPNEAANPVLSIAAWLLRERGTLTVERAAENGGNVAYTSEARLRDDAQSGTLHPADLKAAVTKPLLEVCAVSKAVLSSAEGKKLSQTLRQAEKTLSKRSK

[10] = target: T4, Tyrosyl-tRNA synthetase, putative (Trypanosoma cruzi (strain CL Brener)); assay: Trypanosoma cruzi tyrosyl tRNA synthetase (TcYRS) SOP; type: functional; conditions: 30 µM
[11] = target: Chromo domain-containing protein 1 (Saccharomyces cerevisiae (strain ATCC 204508 / S288c) (Baker's yeast)) (UniProt P32657); assay: ScCHD-1 Enzyme Inhibition Assay; type: functional; conditions: 30 µM; further: in the data most compounds retested in dose-response had high values
Chromo domain-containing protein 1 (Saccharomyces cerevisiae (strain ATCC 204508 / S288c) (Baker's yeast)), sequence (P32657 whole entry, the tested form may be a part): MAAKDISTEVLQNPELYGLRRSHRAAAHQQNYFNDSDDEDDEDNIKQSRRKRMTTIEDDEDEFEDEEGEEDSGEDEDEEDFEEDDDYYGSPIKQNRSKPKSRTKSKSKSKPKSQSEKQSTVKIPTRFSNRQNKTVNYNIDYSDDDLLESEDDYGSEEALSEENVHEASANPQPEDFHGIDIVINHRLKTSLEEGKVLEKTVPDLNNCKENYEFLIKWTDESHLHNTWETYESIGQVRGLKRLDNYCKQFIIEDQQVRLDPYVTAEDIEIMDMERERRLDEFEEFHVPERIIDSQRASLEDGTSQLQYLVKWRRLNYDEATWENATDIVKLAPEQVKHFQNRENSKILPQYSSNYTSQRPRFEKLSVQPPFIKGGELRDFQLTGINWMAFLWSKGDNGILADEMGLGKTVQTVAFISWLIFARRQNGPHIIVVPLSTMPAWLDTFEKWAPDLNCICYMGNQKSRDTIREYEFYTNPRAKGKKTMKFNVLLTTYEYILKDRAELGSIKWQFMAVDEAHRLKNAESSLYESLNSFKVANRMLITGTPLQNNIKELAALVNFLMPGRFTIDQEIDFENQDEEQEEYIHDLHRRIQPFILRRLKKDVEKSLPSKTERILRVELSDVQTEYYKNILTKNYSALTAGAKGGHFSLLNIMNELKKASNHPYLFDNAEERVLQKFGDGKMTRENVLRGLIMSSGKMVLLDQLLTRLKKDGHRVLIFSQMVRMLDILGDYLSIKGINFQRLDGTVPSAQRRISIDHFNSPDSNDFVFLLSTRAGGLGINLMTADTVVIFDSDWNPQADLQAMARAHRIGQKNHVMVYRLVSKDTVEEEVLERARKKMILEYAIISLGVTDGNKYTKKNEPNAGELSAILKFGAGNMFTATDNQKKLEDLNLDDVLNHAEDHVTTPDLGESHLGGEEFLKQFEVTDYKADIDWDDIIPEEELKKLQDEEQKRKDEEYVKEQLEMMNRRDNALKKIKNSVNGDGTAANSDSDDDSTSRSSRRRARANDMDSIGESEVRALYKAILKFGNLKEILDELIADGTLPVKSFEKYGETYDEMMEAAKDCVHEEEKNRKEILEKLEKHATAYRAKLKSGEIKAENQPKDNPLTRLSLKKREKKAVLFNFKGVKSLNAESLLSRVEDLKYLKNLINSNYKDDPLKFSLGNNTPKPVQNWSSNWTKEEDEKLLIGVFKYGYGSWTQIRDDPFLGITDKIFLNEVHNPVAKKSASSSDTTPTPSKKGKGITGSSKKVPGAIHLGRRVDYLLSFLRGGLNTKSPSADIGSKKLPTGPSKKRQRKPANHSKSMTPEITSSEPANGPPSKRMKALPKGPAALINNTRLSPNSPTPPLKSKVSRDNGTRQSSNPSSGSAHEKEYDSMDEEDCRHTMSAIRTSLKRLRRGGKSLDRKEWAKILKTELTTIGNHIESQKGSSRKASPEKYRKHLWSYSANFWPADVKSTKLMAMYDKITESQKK

SMILES | Percent Effect [1] [%] | Percent Effect [2] [%] | Percent Effect [3] [%] | Percent Effect [4] [%] | Percent Effect [5] [%] | Percent Effect [6] [%] | Percent Effect [7] [%] | Percent Effect [8] [%] | Percent Effect [9] [%] | Percent Effect [10] [%] | Percent Effect [11] [%]
CCOc1ccc(N(CC(=O)c2ccccc2)C2=NCCCCC2)cc1 | -1.17 | -10.5 | 6.97 | 2.61 | 3.21 | -2.37 | 8.72 | -7.49 | -1.06 | -10.4 | 4.46
CC(C)c1nc(CN(C)C2CCN(CC(F)(F)F)C2)no1 (configuration not stated) | -5.29 | 5.48 | -3.78 | -4.08 | -0.588 | 2.73 | 6.57 | -2.57 | 4.3 | 10 | -1.35
Cn1ccnc1CN1CCN(Cc2ccccc2C#N)CC1 | -5.61 | 18.4 | -14.9 | 6.65 | 2.52 | -0.719 | 6.34 | 5.87 | 12.3 | 18.5 | -9.79
Cc1ncsc1C(=O)NC1CCN(CC(=O)N(C)C(C)(C)C#N)CC1 | -9.21 | 7.89 | -2.06 | 0.841 | -1.77 | 1.08 | -2.45 | 23.3 | 1.48 | -1.24 | 2.71
CCCNC(=O)CN1CCN(Cc2csc(C(C)(C)C)n2)CC1 | -7.74 | 2.53 | -2.27 | 0.111 | -4.63 | -1.14 | -7.62 | 20.3 | 2.46 | -3.8 | -1.83
COc1ccc([C@@H]2CN(C(=O)CCC(F)(F)F)C[C@H]2NC(C)=O)cc1 | -3.18 | 2.67 | 0.154 | -0.127 | -2.63 | 2.6 | 16.7 | 1.55 | 6.01 | 8.64 | -6.25
Cc1cccc(OCCC(=O)N(C)CCC#N)c1C | -4.33 | 2.63 | 12.1 | 7.74 | -5.16 | -5.92 | 23.1 | 9.14 | 4.25 | 10.4 | -5.59
Cn1cnc(S(=O)(=O)N2CCN(Cc3ccco3)CC2)c1Cl | -3.16 | 4.17 | -1.11 | 4.71 | 0.291 | 0 | 4.74 | 8.03 | -17.9 | 5.13 | -0.35
Cc1ccc(NC2CCN(C(=O)Cc3ccc(C#N)cc3)CC2)nn1 | -4.53 | 2.7 | -6.02 | 18.2 | 4.81 | -4.41 | 3.24 | -19.9 | 6.4 | 18.5 | -10.7
Fc1ccc2c(c1)C(NCc1nnc3n1CCCCC3)CCCO2 (configuration not stated) | -2.96 | 8.11 | -2.29 | 19.3 | 7.92 | 23.1 | -1.12 | 0.659 | 2.15 | 8.64 | -12.5
CN(C)C(=O)CSc1nnc(CCNC(=O)OC(C)(C)C)o1 | -1.89 | 9.33 | 6.95 | -7.38 | -8.64 | -13.6 | 13.9 | 10.4 | -3.17 | 2.56 | -10.9
CS(=O)(=O)NCCCNC(=O)c1cccnc1O | -3.07 | 0 | -3.83 | -4.12 | 1.76 | 1.25 | 16.6 | 6.15 | 7.92 | 8.54 | -4.62
COCCN(Cc1ccc(F)cc1Cl)C(=O)c1ccc(=O)[nH]n1 | -4.94 | 6.94 | -10.2 | 29.6 | 4.37 | 6.18 | 10.3 | -2.22 | 2.1 | 5.13 | -5.81
COCCOc1ccc(NC(=O)N2CCCC2c2ccncc2)cn1 (configuration not stated) | -2.75 | 0 | 2.9 | 5.29 | 2.64 | -1.47 | 12.8 | 11.5 | 1.91 | 0 | -22.2
O=C(CCc1cscn1)N1CCCC1c1noc(C2CC2)n1 (configuration not stated) | -5.78 | 16.2 | -11.8 | 6.15 | -1.42 | -2 | 11.3 | 6.02 | 12.3 | 16.1 | -5.15
COC(=O)C(c1cc(F)ccc1F)N(C)C(=O)c1csnn1 (configuration not stated) | 1.09 | 16.5 | 3.37 | -5.43 | -5.64 | -1.5 | 14.4 | 21.4 | 6.25 | 12.7 | -27.1
COc1ccc(C2(CNC(C)c3nnc(C)o3)CCCCC2)cc1 (configuration not stated) | -1.33 | -8.11 | -8.86 | 6.11 | 8.69 | -4.76 | 6.03 | 5.78 | 0.529 | 0 | 0.233
